# Source: PubChem BioAssay (NCATS)
# Inconclusive results are not listed. Unmarked numbers belong to inactive results. Activity calls are given as the source filed them. The call rests on the fitted dose curve; in most records, active means well fitted inhibition curve with a large enough effect; inconclusive means small, poorly fitted or top-dose-only effect; inactive means no such curve, though single readings can be large or run the other way.
# Assay: BET inhibitor-based combinations targeting novel dependencies in MECOM-rearranged (r) AML: UCSD-AML1 cell line (AID 2202235); further: nearly all actives have a fitted effect of over 40% in size;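 on viability (% of control): plate controls were DMSO vehicle wells for no effect and blank wells for full effect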
# Settings: UCSD-AML1 AML cells viability, CellTiter-Glo, 48 h; series mostly up to 46 µM; viability (% of control): at the top concentration
# Source text: Ecotropic viral insertion site 1 (EVI1) is located on chromosome 3q26.2 as part of the MECOM (MDS and EVI1 complex) locus. Under normal hematopoiesis, EVI1 is a regulator of hematopoietic stem cell maintenance and self-renewal and EVI1 levels decrease as the cells differentiate. In approximately 5-10% of de novo acute myeloid leukemia (AML) EVI1 is aberrantly expressed, including Chromosomal inv(3)(q21;q26.2) or t(3;3)(q21;q26.2) alterations (MECOM-r) that account for about 50% of AML with EVI1 overexpression 31. AMLs with high levels of EVI1 have a poor prognosis and an overall survival time averaging between 10-14 months. EVI1 overexpression confers resistance in leukemia cells, highlighting the need to develop new targeted therapies for EVI1 overexpressing AMLs. Here, we performed an unbiased chemical drug screening by evaluating the single agent activity of a collection of 2,480 oncology-focused, approved and investigational drugs (NCATS Mechanism Interrogation Plates, MIPE v5.0) against a panel of seven AML cell lines. These included four MECOM-r cell-lines (AML-191, AML-194, UCSD-AML1 and HNT-34) and three non-MECOM-r AMLs (MV4-11, OCI-AML3 and SET-2). Exploiting the mechanistic redundancy built in the library, we identified target-level sensitivities in MECOM-r AML cells and relative activity as compared to other AML subtypes.
# A collection of 2480 mechanistically annotated dugs (MIPE v5.0) was used to screen four 3q26.2 rearranged AML cell lines and three non-3q26.2 rearranged AML cell lines. This library purposely exploits redundancy by including multiple inhibitors of key onco-targets, while simultaneously encompassing mechanistic diversity, targeting more than 800 distinct mechanisms of action. Briefly, cells were seeded in 5 uL of growth media using a Multidrop Combi dispenser into 1536 well white polystyrene tissue culture treated plates (Corning) at a density of 500cells/well. For each cell-line, for each of the 2480 drugs in MIPE v5.0 library, an 11-point dose curve was generated via a 1536 pin-tool. Plates were incubated for 48 hr at standard incubator conditions, covered by a stainless steel gasketed lid to prevent evaporation. Cell viability was determined by luminescence based, Cell Titer Glo assay (Promega). In detail, 3 uL of Cell Titer Glo were added to each well and plates were incubated at room temperature for 15 min with a stainless-steel lid in place. Luminescence readings were taken using a Viewlux (PerkinElmer) with a 2 s exposure time per plate. Compound dose-response curves were normalized to DMSO and empty well controls on each plate. Quantitative drug activity data from dose-response curves was determined utilizing area Under the Curve (AUC) and Z-transformed AUC (Z-AUC, a mean-centering transformation applied to each individual cell-line screened).
# Potency means the concentration at half of the fitted maximal effect.
Structure (SMILES),viability (% of control),Potency
O=C(Nc1ccc(F)c(C(F)(F)F)c1)Nc1nnc(-c2ccncc2)s1,102%,
COc1cc(Nc2ncc3c(n2)-c2ccc(Cl)cc2C(c2c(F)cccc2OC)=NC3)ccc1C(=O)O,,59 nM (active)
CCOC(=O)C1=C(N)Oc2ccc(Br)cc2C1C(C#N)C(=O)OCC (stereo not given),112%,
Cc1nnc(C(=O)NC(C)(C)c2nc(C(=O)NCc3ccc(F)cc3)c(O)c(=O)n2C)o1,119%,
NCCCC(O)(P(=O)(O)O)P(=O)(O)O,104%,
Cc1ncc(NC(=O)c2ccc(CN3CCN(C)CC3)c(C(F)(F)F)c2)cc1Nc1nccc(-c2cccnc2)n1,112%,
CCOC(=O)c1ncn2c1CN(C)C(=O)c1cc(F)ccc1-2,99.7%,
CCC1(C)CC(=O)NC1=O (stereo not given),107% [at 92.2 µM],
C[C@]12CC[C@H](O)CC1=CCC1C2CC[C@]2(C)C(n3cnc4ccccc43)=CCC12 (stereo not given in full),113%,
O=C1[C@H](Cc2ccc(O)cc2)N2C(=O)CCN(C(=O)NCc3ccccc3)[C@H]2CN1Cc1cccc2ccccc12,,9340 nM (active)
Cc1ncc([N+](=O)[O-])n1CC(C)O (stereo not given),116%,
Cc1noc(-c2ccc(CSCCC(=O)O)cc2)c1NC(=O)OC(C)c1ccccc1Cl (stereo not given),110%,
COc1cccc2nc(-c3cccs3)nc(NN3C(=O)C=C(C)C3=O)c12,,105 nM (active)
Clc1cc2c(NC3CCCC3)nnc(-c3ccncc3)c2cc1Cl,114%,
Nc1ccn([C@@H]2CS[C@H](CO)O2)c(=O)n1,108%,
CC[C@]1(O)C[C@H]2CN(CCc3c([nH]c4ccccc34)[C@@](C(=O)OC)(c3cc4c(cc3OC)N(C=O)[C@H]3[C@@](O)(C(=O)OC)[C@H](OC(C)=O)[C@]5(CC)C=CCN6CC[C@]43[C@@H]65)C2)C1,,235 nM (active)
CCCN(CCC)C(=O)C(CCC(=O)O)NC(=O)c1ccccc1 (stereo not given),103%,
Cc1cc2c(s1)Nc1ccccc1N=C2N1CCN(C)CC1,99.9%,
CN[C@@H](C)[C@H]1[C@H](O)C[C@@]2(C)[C@@H]3CC[C@H]4C(C)(C)[C@@H](NC)CC[C@@]45C[C@@]35CC[C@]12C,111% [at 8.46 µM],
Nc1nc(OCc2ccccc2)c2[nH]cnc2n1,103%,

Structure (SMILES),viability (% of control),Potency
COc1cc2c(Oc3ccc(NC(=O)C4(C(=O)Nc5ccc(F)cc5)CC4)cc3F)ccnc2cc1OCCCN1CCOCC1,,833 nM (active)
Cc1nc2cnc3ccc(C#Cc4cccnc4)cc3c2n1-c1ccc(C(C)(C)C#N)cc1,,296 nM (active)
Cc1cc(Nc2cc(N3CCN(C)CC3)nc(Sc3ccc(NC(=O)C4CC4)cc3)n2)n[nH]1,,4680 nM (active)
C[N+]1(C)[C@@H]2CC(OC(=O)[C@H](CO)c3ccccc3)C[C@H]1[C@@H]1O[C@@H]12 (stereo not given in full),103%,
CC(=O)O[C@]1(C(C)=O)CC[C@H]2[C@@H]3C[C@H](C)C4=CC(=O)CC[C@]4(C)[C@H]3CC[C@@]21C,,10500 nM (active)
CC(C)(C)NCC(O)c1ccc(O)c(CO)c1 (stereo not given),103%,
C[C@]12CCC(=O)C=C1[C@@H]1C[C@@H]1[C@H]1[C@@H]3[C@@H]4C[C@@H]4[C@@]4(CCC(=O)O4)[C@@]3(C)CC[C@@H]12,115%,
Nc1ncn([C@@H]2O[C@H](CO)[C@@H](O)[C@H]2O)c(=O)n1,,4680 nM (active)
NC(=O)c1cccc2[nH]c(-c3ccc([C@H]4CCCN4)cc3F)nc12,113%,
CC(C)C[C@H](NC(=O)CNC(=O)c1cc(Cl)ccc1Cl)B(O)O,,166 nM (active)
CN1C(=O)c2sccc2N(C)c2nc(Nc3ccc(S(N)(=O)=O)cc3)ncc21,,2350 nM (active)
C[C@@H]1C(=O)O[C@H]2CC34[C@H]5C[C@@H](C(C)(C)C)C36[C@H](OC(=O)[C@@H]6O)O[C@@]4(C(=O)O5)[C@]21O (stereo not given in full),33.4%,
O=c1[nH]c(=O)n([C@H]2C[C@H](O)[C@@H](CO)O2)cc1I,,20900 nM (active)
CC[C@@]1([C@@H]2O[C@@H]([C@H]3O[C@@](O)(CO)[C@H](C)C[C@H]3C)C[C@H]2C)CC[C@H]([C@]2(C)CC[C@]3(C[C@H](O)[C@@H](C)[C@@H]([C@@H](C)[C@@H](OC)[C@H](C)C(=O)O)O3)O2)O1,,288 nM (active)
Clc1cccc(-n2nnnc2NCc2ccccc2Oc2ccccn2)c1Cl,114%,
Cc1cc(Nc2ncc(Cl)c(Nc3ccccc3S(=O)(=O)C(C)C)n2)c(OC(C)C)cc1C1CCNCC1,,10500 nM (active)
CCN1CCN(Cc2ccc(Nc3ncc(F)c(-c4cc(F)c5nc(C)n(C(C)C)c5c4)n3)nc2)CC1,,662 nM (active)
Cc1ccnc(NS(=O)(=O)c2ccc(NC(=O)Nc3ccc(S(=O)(=O)Nc4nccc(C)n4)cc3)cc2)n1,112%,
C=C1C(=O)[C@@]23C(CC[C@@H]1[C@H]2O)[C@@]12CO[C@]3(O)[C@@H](O)[C@@H]1C(C)(C)CC[C@@H]2O (stereo not given in full),,5900 nM (active)
CCCCOCCOc1nc(-c2ccc(C(=O)O)c(F)c2)sc1C,99.5%,
